Inconclusive results are not listed. Entries that show only a call come without a potency. Calls of active or inactive are those of the source. Unless noted, the call rests on the fitted dose curve; in most records, active means well fitted curve in the direction sought with a large enough effect in the repeat runs; inconclusive means weak or mixed curves; inactive means no such curve, though single readings can be large; an effect the other way counts as inactive or inconclusive.
Experiments:
[1] = qHTS assay to identify small molecule agonists of the vitamin D receptor (VDR) signaling pathway - cell viability counter screen (AID 743224); settings: VDR-bla HEK293T viability, CellTiter-Glo luminescence, 16 h; series mostly up to 62.6 µM; further: nearly all actives have a fitted effect of over 50% in size
Method in brief: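 Cytotoxicity counter screen: VDR-bla cells, 16 h compound exposure at 37C, 5% CO2; CellTiter-Glo luminescence, 30 min RT, same wells as bla read.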

[2] = qHTS assay to identify small molecule agonists of the NFkB signaling pathway - cell viability counter screen (AID 1159515; calls by dose curve; further: nearly all actives have a fitted effect of over 55% in size); settings: NFkB-bla ME-180 viability, CellTiter-Glo luminescence, 5 h; series mostly up to 61 µM
Method in brief: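 ME-180 NFkB-bla cells, 2,000/well; overnight attach; compound 5 hr, 37 C/5% CO2; LiveBLAzer substrate 1.5 hr RT; then CellTiter-Glo in same wells, 30 min RT, luminescence read.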

[3] = qHTS assay to identify small molecule agonists of the endoplasmic reticulum stress response signaling pathway (AID 1159516; active means well fitted activation curve with a large enough effect in the signal ratio in the repeat runs, not every such curve was filed as active; the % refers to the signal ratio); settings: ESRE-bla HeLa, ER stress beta-lactamase reporter, 5 h; series mostly up to 61 µM
Method in brief: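 HeLa ESRE-bla reporter line; cpd 5 h, 37 C/5% CO2; LiveBLAzer B/G FRET substrate 2 h RT; ex 405, em 460/530 nm.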

[4] = qHTS assay to identify small molecule antagonists of the retinoid-related orphan receptor gamma (ROR-gamma) signaling pathway - cell viability counter screen (AID 1159520); settings: Tet-on RORgamma CHO cells viability, ATP luminescence, 16 h; series mostly up to 92.4 µM; further: nearly all actives have a fitted effect of over 50% in size; further: potency means the concentration at half of the fitted maximal effect
Method in brief: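 Tet-on ROR gamma CHO cells were given compounds for 2 hr, then doxycycline hyclate at 1 uM final, and incubated 16 hr at 37 C. Viability was measured as ATP content by CellTiter-Glo luminescence.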

[5] = target: Nuclear receptor ROR-gamma (Homo sapiens) (UniProt P51449); experiment: qHTS assay to identify small molecule antagonists of the retinoid-related orphan receptor gamma (ROR-gamma) signaling pathway (AID 1159521; further: top concentration of the series differs between compounds; nearly all actives have a fitted effect of over 50% in size); settings: Tet-on RORgamma CHO cells, RORE-luciferase, 16 h; series mostly up to 92.4 µM
Method in brief: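 Antagonist read-out: drop in luminescence (ONE-Glo) from an RORE-LUC reporter in CHO cells with doxycycline-inducible ROR-gamma; 2 hr compound pretreatment, 1 uM doxycycline, 16 hr incubation at 37 C.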

[6] = qHTS assay to identify small molecule agonists of the AP-1 signaling pathway - cell viability counter screen (AID 1159525; calls by dose curve; further: nearly all actives have a fitted effect of over 55% in size); settings: ME-180 AP-1-bla cells viability, ATP luminescence, 5 h; series mostly up to 76.8 µM
Method in brief: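 Same-well cytotoxicity counter screen of the Tox21 10K library in ME-180 cells. The readout is ATP-dependent luminescence after 5 h compound treatment. Data are normalised to DMSO and tetra n-octyl ammonium bromide controls.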

[7] = qHTS assay to identify small molecule agonists of the AP-1 signaling pathway (AID 1159526; calls by dose curve); settings: ME-180 (cervical carcinoma) AP-1-bla reporter, beta-lactamase FRET ratio, 5 h; series mostly up to 76.8 µM
[8] = qHTS assay to identify small molecule antagonists of the vitamin D receptor (VDR) signaling pathway - cell viability counter screen (AID 743225); settings: VDR-bla HEK293T viability, CellTiter-Glo luminescence, 16 h; series mostly up to 61 µM; further: nearly all actives have a fitted effect of over 50% in size
Method in brief: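 Cytotoxicity counter screen read by CellTiter-Glo luminescence (30 min, room temperature) in the same wells as the VDR-bla antagonist readout. HEK 293T VDR-UAS-bla cells had 16 h at 37C with compound and 3 nM (final) 1-alpha,25-dihydroxyvitamin D3, then 2 h with FRET substrate.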

[9] = target: Retinoic acid receptor RXR-alpha (Homo sapiens) (UniProt P19793); experiment: qHTS assay to identify small molecule agonists of the RXR signaling pathway (AID 1159527; calls by dose curve; further: nearly all actives have a fitted effect of over 35% in size); settings: HEK293T RXRa-UAS-bla, beta-lactamase ratio, 16 h; series mostly up to 76.8 µM
Method in brief: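 Agonist-mode beta-lactamase reporter assay: HEK 293T RXR-alpha-UAS-bla cells treated 16 hr at 37 C with compounds, 9-cis retinoic acid as positive control. LiveBLAzer FRET substrate, 405 nm excitation, 460/530 nm emission.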

Sequence of Retinoic acid receptor RXR-alpha (Homo sapiens) (P19793 whole entry, looked up): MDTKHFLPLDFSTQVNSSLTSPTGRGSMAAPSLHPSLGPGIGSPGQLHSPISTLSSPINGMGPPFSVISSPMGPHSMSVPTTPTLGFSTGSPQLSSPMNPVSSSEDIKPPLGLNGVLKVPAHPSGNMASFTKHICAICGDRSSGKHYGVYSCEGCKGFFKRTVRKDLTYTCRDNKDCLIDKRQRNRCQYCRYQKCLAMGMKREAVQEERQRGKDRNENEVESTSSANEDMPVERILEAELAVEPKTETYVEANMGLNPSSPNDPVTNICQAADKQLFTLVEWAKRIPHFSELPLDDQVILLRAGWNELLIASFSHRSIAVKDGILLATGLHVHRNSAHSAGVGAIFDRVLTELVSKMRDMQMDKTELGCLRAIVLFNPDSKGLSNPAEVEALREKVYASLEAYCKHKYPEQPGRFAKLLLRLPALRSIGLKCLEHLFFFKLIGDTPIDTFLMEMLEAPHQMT

Row | Structure (SMILES) | Potency [1] | Potency [2] | Potency [3] | Potency [4] | Potency [5] | Potency [6] | Potency [7] | Potency [8] | Potency [9]
1 | COc1ccc([C@@H]2Sc3ccccc3N(CCN(C)C)C(=O)[C@@H]2OC(C)=O)cc1 | inactive | inactive | inactive | inactive | inactive | inactive | inactive |  | 
2 | CCCc1ccccc1 | inactive | inactive | inactive | inactive | inactive | inactive | inactive | inactive | 
3 | CCOc1nc2cccc(C(=O)O)c2n1Cc1ccc(-c2ccccc2-c2nn[nH]n2)cc1 | inactive | inactive | inactive | inactive | inactive | inactive | inactive | inactive | 
4 | CC(C)c1ccc2c(C(C)C)cc(C(C)C)c(S(=O)(=O)O)c2c1 | inactive | inactive | inactive | inactive | inactive | inactive |  | inactive | inactive
5 | Cn1sccc1=O |  | inactive | inactive | 61.1 µM (active) |  | inactive |  | inactive | 
